These results are taken from the OligoGym collection.
Note: reference of the scale not given here.

One assay has as its target EID2B. Nature of the assay: pooled miR-30 sensor sort-seq; sequence = guide strand. To be noted: shRNA.
Regarding TTGACATGACCACAAATTGTGA, the sensor-assay potency score (higher = more potent) was -1.04.

For TTTTCTTTCATCACTTAGGTTC, the sensor-assay potency score (higher = more potent) is -0.263.

The sequence TTTTTTCTCATATCTTTGCAAA returned a sensor-assay potency score (higher = more potent) of -1.11.

TAAGTCAGAAGTGTCTTGGGAC had a sensor-assay potency score (higher = more potent) of 0.252.

As to TTCTATTGAATATTTACTGTTC, the sensor-assay potency score (higher = more potent) amounted to 0.0406.

Consider TTTTCTATTGAATATTTACTGT, for which the sensor-assay potency score (higher = more potent) was -0.85.

Regarding ATACTCGCGGAACAACAGCTGC, the sensor-assay potency score (higher = more potent) is -1.3.

TCGCGGAACAACAGCTGCCGGT showed a sensor-assay potency score (higher = more potent) of -1.55.

Turning to TAAACTGGCACAGCCTGCCTGT, the sensor-assay potency score (higher = more potent) was -0.54.

TATCTTTGCAAAACCATCCTTT yielded a sensor-assay potency score (higher = more potent) of -0.0384.

As for TTCCTGACAACTCTATTTCTTT, the sensor-assay potency score (higher = more potent) was -0.963.

Consider TAACTAAACTGGCACAGCCTGC, for which the sensor-assay potency score (higher = more potent) was -0.861.

In another assay the target is EIF1. The assay is described as above. To be noted: shRNA.
As for TGTAGCTGAATTACTTCTCCAT, the sensor-assay potency score (higher = more potent) is 0.149.

Regarding TTATATGGATATAATCCTCAGT, the sensor-assay potency score (higher = more potent) is -0.502.

Sequence TTTTATCGTAATCATCAGCGAT registered a sensor-assay potency score (higher = more potent) of -0.796.

The sequence TTACTTGCATCAGCAAAGGGGT registered a sensor-assay potency score (higher = more potent) of -1.07.

TTTATCGTAATCATCAGCGATC yielded a sensor-assay potency score (higher = more potent) of -0.622.
